# Like-named read-outs stand apart in the source and are kept apart here.
# Assays:
# Settings in all cases: n = 1
# GRK7 = tested on: GRK7
# GSK3A = tested on: GSK3A
# GSK3B = tested on: GSK3B
# HASPIN = tested on: T1, HASPIN
# T1 construct: gene GSG2
# HCK = tested on: HCK
# HIPK1 = tested on: HIPK1
# HIPK2 = tested on: HIPK2
# HIPK3 = tested on: HIPK3
# HIPK4 = tested on: HIPK4
# HPK1 = tested on: HPK1
# HUNK = tested on: HUNK
# ICK = tested on: ICK
# IGF1R = tested on: IGF1R
# IKK-alpha = tested on: T2, IKK-alpha
# T2 construct: gene CHUK
# IKK-beta = tested on: T3, IKK-beta
# T3 construct: gene IKBKB
# IKK-epsilon = tested on: T4, IKK-epsilon
# T4 construct: gene IKBKE
# INSRR = tested on: INSRR
# INSR = tested on: INSR
# IRAK1 = tested on: IRAK1
# IRAK3 = tested on: IRAK3
# [1] = concentration: 1 μM, replicates: in singlicate
# 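Note: KINOMEscan kinase panel screen.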
smiles,measurement,setting,value
C[C@@H]1CCCCN1c1cc(-c2ccc3c(N)n[nH]c3c2)nc(N)n1 [GSK2258759],%Inh,GRK7; [1],0%
same,%Inh,GSK3A; [1],3%
same,%Inh,GSK3B; [1],3%
same,%Inh,HASPIN; [1],14%
same,%Inh,HCK; [1],0%
same,%Inh,HIPK1; [1],0%
same,%Inh,HIPK2; [1],0%
same,%Inh,HIPK3; [1],14%
same,%Inh,HIPK4; [1],0%
same,%Inh,HPK1; [1],28%
same,%Inh,HUNK; [1],0%
same,%Inh,ICK; [1],11%
same,%Inh,IGF1R; [1],4%
same,%Inh,IKK-alpha; [1],0%
same,%Inh,IKK-beta; [1],7%
same,%Inh,IKK-epsilon; [1],43%
same,%Inh,INSRR; [1],0%
same,%Inh,INSR; [1],6%
same,%Inh,IRAK1; [1],4%
same,%Inh,IRAK3; [1],0%
Cc1cccc(-c2cc(Nc3ccncc3)c3ccccc3n2)n1 [GSK223675],%Inh,GRK7; [1],0%
same,%Inh,GSK3A; [1],17%
same,%Inh,GSK3B; [1],12%
same,%Inh,HASPIN; [1],0%
same,%Inh,HCK; [1],0%
same,%Inh,HIPK1; [1],0%
same,%Inh,HIPK2; [1],0%
same,%Inh,HIPK3; [1],5%
same,%Inh,HIPK4; [1],0%
same,%Inh,HPK1; [1],12%
same,%Inh,HUNK; [1],0%
same,%Inh,ICK; [1],11%
same,%Inh,IGF1R; [1],0%
same,%Inh,IKK-alpha; [1],0%
same,%Inh,IKK-beta; [1],0%
same,%Inh,IKK-epsilon; [1],36%
same,%Inh,INSRR; [1],0%
same,%Inh,INSR; [1],14%
same,%Inh,IRAK1; [1],15%
same,%Inh,IRAK3; [1],0%
CC(C)(C)c1ccc(C(=O)Nc2cn3cc(Cl)ccc3n2)cc1,%Inh,GRK7; [1],0%
same,%Inh,GSK3A; [1],3%
same,%Inh,GSK3B; [1],0%
same,%Inh,HASPIN; [1],0%
same,%Inh,HCK; [1],1%
same,%Inh,HIPK1; [1],0%
same,%Inh,HIPK2; [1],0%
same,%Inh,HIPK3; [1],0%
same,%Inh,HIPK4; [1],0%
same,%Inh,HPK1; [1],4%
same,%Inh,HUNK; [1],43%
same,%Inh,ICK; [1],0%
same,%Inh,IGF1R; [1],0%
same,%Inh,IKK-alpha; [1],0%
same,%Inh,IKK-beta; [1],100%
same,%Inh,IKK-epsilon; [1],0%
same,%Inh,INSRR; [1],0%
same,%Inh,INSR; [1],0%
same,%Inh,IRAK1; [1],0%
same,%Inh,IRAK3; [1],23%
Cc1ccc(NC(=O)Nc2cccc(C(F)(F)F)c2)cc1 [GSK955403],%Inh,GRK7; 1 µM,10%
same,%Inh,GSK3A; 1 µM,0%
same,%Inh,GSK3B; 1 µM,0%
same,%Inh,HASPIN; 1 µM,12%
same,%Inh,HCK; 1 µM,0%
same,%Inh,HIPK1; 1 µM,8%
same,%Inh,HIPK2; 1 µM,0%
same,%Inh,HIPK3; 1 µM,0%
same,%Inh,HIPK4; 1 µM,0%
same,%Inh,HPK1; 1 µM,0%
same,%Inh,HUNK; 1 µM,0%
same,%Inh,ICK; 1 µM,0%
same,%Inh,IGF1R; 1 µM,0%
same,%Inh,IKK-alpha; 1 µM,0%
same,%Inh,IKK-beta; 1 µM,0%
same,%Inh,IKK-epsilon; 1 µM,0%
same,%Inh,INSRR; 1 µM,0%
same,%Inh,INSR; 1 µM,0%
same,%Inh,IRAK1; 1 µM,0%
same,%Inh,IRAK3; 1 µM,100%
COc1cc(Nc2nccc(N3CCC(NC(=O)Nc4cc(C)ccc4C)C3)n2)cc(OC)c1OC (centres unmarked) [GSK1379762],%Inh,GRK7; [1],0%
same,%Inh,GSK3A; [1],0%
same,%Inh,GSK3B; [1],11%
same,%Inh,HASPIN; [1],0%
same,%Inh,HCK; [1],0%
same,%Inh,HIPK1; [1],0%
same,%Inh,HIPK2; [1],0%
same,%Inh,HIPK3; [1],13%
same,%Inh,HIPK4; [1],0%
same,%Inh,HPK1; [1],66%
same,%Inh,HUNK; [1],0%
same,%Inh,ICK; [1],22%
same,%Inh,IGF1R; [1],15%
same,%Inh,IKK-alpha; [1],21%
same,%Inh,IKK-beta; [1],17%
same,%Inh,IKK-epsilon; [1],23%
same,%Inh,INSRR; [1],9%
same,%Inh,INSR; [1],0%
same,%Inh,IRAK1; [1],58%
same,%Inh,IRAK3; [1],73%
O=C(Nc1ccccc1)Nc1cccc(Oc2ccc3nccn3n2)c1,%Inh,GRK7; [1],0%
same,%Inh,GSK3A; [1],50%
same,%Inh,GSK3B; [1],0%
same,%Inh,HASPIN; [1],4%
same,%Inh,HCK; [1],24%
same,%Inh,HIPK1; [1],0%
same,%Inh,HIPK2; [1],27%
same,%Inh,HIPK3; [1],0%
same,%Inh,HIPK4; [1],9%
same,%Inh,HPK1; [1],33%
same,%Inh,HUNK; [1],18%
same,%Inh,ICK; [1],0%
same,%Inh,IGF1R; [1],0%
same,%Inh,IKK-alpha; [1],7%
same,%Inh,IKK-beta; [1],0%
same,%Inh,IKK-epsilon; [1],0%
same,%Inh,INSRR; [1],0%
same,%Inh,INSR; [1],0%
same,%Inh,IRAK1; [1],9%
same,%Inh,IRAK3; [1],1%
O=C(Nc1ccc2c(c1)OCO2)NC1CCN(c2ccnc(Nc3ccc(F)cc3)n2)C1 (centres unmarked) [GSK1379724],%Inh,GRK7; [1],0%
same,%Inh,GSK3A; [1],1%
same,%Inh,GSK3B; [1],16%
same,%Inh,HASPIN; [1],0%
same,%Inh,HCK; [1],0%
same,%Inh,HIPK1; [1],0%
same,%Inh,HIPK2; [1],0%
same,%Inh,HIPK3; [1],1%
same,%Inh,HIPK4; [1],0%
same,%Inh,HPK1; [1],45%
same,%Inh,HUNK; [1],12%
same,%Inh,ICK; [1],19%
same,%Inh,IGF1R; [1],0%
same,%Inh,IKK-alpha; [1],25%
same,%Inh,IKK-beta; [1],16%
same,%Inh,IKK-epsilon; [1],0%
same,%Inh,INSRR; [1],0%
same,%Inh,INSR; [1],0%
same,%Inh,IRAK1; [1],36%
same,%Inh,IRAK3; [1],0%
